A selection: hits, their analogues and other compounds. The true share with any hit is near 2.3%.
Nrf2 ARE act – qHTS of Nrf2 Activators. actives 0.31% (n = 410,000). AREc32 ARE-luciferase reporter (MCF7-derived line), luminescence, 24 h. Potency, µM (top dose mostly 46.1 µM), most hits filed as activators. AID 624171, 2012; also: nearly all actives have a fitted effect of over 65% in size
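Cells of the AREc32 ARE-luciferase line are plated in OPTI-MEM containing 5% FBS and left overnight at 37 deg C. Compounds are pinned in, incubation continues 24 hr, and firefly luciferase signal is then measured.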
Nrf2 inh – Nrf2 qHTS screen for inhibitors; A549 ARE-Fluc reporter, luciferase luminescence, 18-24 h; Potency, µM (titrated, usually from 46 µM), usual class: inhibitors; actives 2.1% (n = 360,000); AID 504444, 2011; also: nearly all actives have a fitted effect of over 60% in size
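Nrf2 activity is the BugLite luminescence, read 15 min after reagent at room temperature, following CellTiter-Fluor cytotoxicity readout (30 min, 37C). Compound titrations were applied for 18-24 h to 5000 A549 ARE_Fluc cells/well in 5% FBS OPTI-MEM.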
Rango release inh – qHTS Assay for Inhibitors of RanGTP induced Rango (Ran-regulated importin-beta cargo) - Importin beta complex dissociation; actives 0.071% (n = 340,000); Biochemical FRET Rango-importin beta, RanGTP-induced dissociation; Potency, µM (titrated, usually from 46.1 µM); Snurportin-1 (Homo sapiens) + GTP-binding nuclear protein Ran (Homo sapiens) + Importin …; AID 540253, 2011; calls by dose curve; also: nearly all actives have a fitted effect of over 45% in size
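Compounds sat 5 min at room temperature with 0.1 uM Rango biosensor plus 0.25 uM importin beta, then FRET pre-read. RanGTP-RCC1 (0.6 uM Ran, 2mM GTP, 0.2 uM RCC1) added for 45 min, and the CFP/YFP post-read measured blocked complex dissociation.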
A549 viability – Nrf2 qHTS screen for inhibitors: counterscreen for cytotoxicity; A549 ARE-Fluc cells, CellTiter-Fluor viability, 18-24 h; Potency, µM (doses to about 46 µM), most hits filed as inhibitors; actives 0.16% (n = 390,000); AID 504648, 2011
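Cytotoxicity counterscreen: CellTiter-Fluor fluorescence was measured in A549 ARE_Fluc cells after 18-24 h of compound exposure in a concentration series. The subsequent BugLite luminescent read reports ARE-luciferase activity.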
Rango-impB inh – qHTS Assay for Inhibitors of Rango (Ran-regulated importin-beta cargo) - Importin beta complex formation. Importin subunit beta-1 (Homo sapiens), Q14974. actives 0.031% (n = 340,000). Potency, µM (titrated, usually from 92.2 µM). Rango CFP/YFP FRET sensor + importin beta, 45 min; calls by dose curve; also: nearly all actives have a fitted effect of over 15% in size
Target sequence (Q14974 whole entry, looked up): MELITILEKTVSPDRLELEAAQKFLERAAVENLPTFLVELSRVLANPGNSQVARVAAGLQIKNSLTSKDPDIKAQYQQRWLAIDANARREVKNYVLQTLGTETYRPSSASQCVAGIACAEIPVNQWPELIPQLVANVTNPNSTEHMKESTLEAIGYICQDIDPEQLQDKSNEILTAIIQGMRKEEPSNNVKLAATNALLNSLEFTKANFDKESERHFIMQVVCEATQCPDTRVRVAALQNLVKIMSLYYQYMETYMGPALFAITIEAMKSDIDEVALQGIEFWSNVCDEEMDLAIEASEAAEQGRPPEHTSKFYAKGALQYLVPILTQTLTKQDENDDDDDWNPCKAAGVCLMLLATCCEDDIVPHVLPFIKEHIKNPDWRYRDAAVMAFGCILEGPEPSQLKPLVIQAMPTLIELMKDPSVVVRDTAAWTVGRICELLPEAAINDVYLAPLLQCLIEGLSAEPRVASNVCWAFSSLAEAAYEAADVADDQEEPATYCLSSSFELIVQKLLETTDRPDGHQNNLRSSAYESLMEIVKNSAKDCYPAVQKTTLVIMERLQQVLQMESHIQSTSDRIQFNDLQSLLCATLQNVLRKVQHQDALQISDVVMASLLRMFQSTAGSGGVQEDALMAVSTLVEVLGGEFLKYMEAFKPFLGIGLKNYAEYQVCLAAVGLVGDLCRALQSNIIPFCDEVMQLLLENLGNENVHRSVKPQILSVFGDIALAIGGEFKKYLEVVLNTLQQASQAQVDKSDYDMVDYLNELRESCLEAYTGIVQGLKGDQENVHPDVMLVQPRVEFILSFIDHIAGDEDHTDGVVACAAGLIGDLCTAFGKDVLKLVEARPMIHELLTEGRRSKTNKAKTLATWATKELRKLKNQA
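Inhibition scored from the CFP 486 nm/YFP 530 nm FRET ratio 45 min after adding 0.125 microM importin beta to 50 nM Rango biosensor preincubated 5 min with compound (room temperature, PBS with DTT, Tween-20, BSA). No-importin wells as positive control.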
Each line names hits and unclear results; the compound was inactive in the other large screens. Unless noted, calls follow the shape of the dose curve; as a rule, active = well fitted curve in the direction sought with a large enough effect; inconclusive = small, poorly fitted or top-dose-only effect, or another doubt; inactive = no such curve, though single readings can be large; an effect the other way counts as inactive or inconclusive.

C=C1C(=O)OC2CC1C(O)CC(C)=CCCC(C)=CC(O)CC2C (centres undefined)	Nrf2 ARE act inconclusive, Nrf2 inh 9.2µM, A549 viability 15µM
O=C(CNC(=O)c1cccs1)Nc1ccncc1	Nrf2 inh inconclusive
COc1cc(OC)c(NC(=O)NC(C)c2c(-n3cccc3)sc(C)c2C)cc1Cl (centres undefined)	none (no result: Rango release inh, Rango-impB inh)
Cc1ccc(C(=O)N2CCN(c3ccc(F)cc3)CC2)cc1S(=O)(=O)N1CCCCC1	Nrf2 inh 11.6µM
CCN(C[C@H]1N[C@@](CC)(C(=O)OC)[C@H]2C(=O)N(Cc3ccccc3)C(=O)[C@@H]12)C(=O)c1ccccc1	none
Cc1oc(-c2cccc3ccccc23)nc1CN1CCN(c2ncnc3ccccc23)CC1	Nrf2 inh 18µM, A549 viability inconclusive
Cc1cc(/C=N/n2cnnc2)c(C)n1-c1ccccc1	none (no result: Nrf2 inh)
CCC1OC2(C)OC(=N)C1(C#N)C(C#N)(C#N)C2c1ccccc1 (centres undefined)	Rango release inh 8.2µM, Rango-impB inh inconclusive
CCC(=O)N1CCc2cc(S(=O)(=O)CCC(=O)N3CCN(c4cccc(Cl)c4)CC3)ccc21	Nrf2 inh 23.1µM (no result: Rango release inh, Rango-impB inh)
COCCNC(=O)c1nn(-c2ccc(C)cc2)c(=O)n(C)c1=O	none (no result: Nrf2 inh, Rango release inh, Rango-impB inh)
CC(C)(C)OC(=O)N1CCC(C(=O)Nc2cccc(C(=O)NCCCc3ccccc3)c2)CC1	Nrf2 inh 23µM
c1ccc(CN2CCN(c3ncnc4c3[nH]c3ccccc34)CC2)cc1	Nrf2 inh 15µM
CC(=O)N1CCN(Cc2nc3cc(NC(=O)c4ccc(Cl)cc4)ccc3n2C)CC1	Nrf2 inh 10µM
O=C(COc1cccc(NC(=O)c2cccc([N+](=O)[O-])c2)c1)c1ccc(F)cc1	Nrf2 inh inconclusive
C=CCn1c(SCc2c(C)noc2C)nc2sc3c(c2c1=O)CCCCC3	Nrf2 inh 16µM
CC12CCC(=O)C=C1CCC1C2C(O)CC2(C)C1CCC21OCC1=O (centres undefined)	Nrf2 inh inconclusive
CC12CC3CC(C)(C1)CC(C(=O)Nc1nncs1)(C3)C2	none
O=C(Nc1ccc(N2CCOCC2)c(S(=O)(=O)Nc2ccccc2Cl)c1)c1ccccc1	Nrf2 inh 16µM
COc1ccc(CCN(C)C(=O)c2cc(S(=O)(=O)N3CCCCC3)ccc2Cl)cc1OC	Nrf2 inh 16µM
O=C(NCc1ccco1)c1cnc2sccn2c1=O	none
Cc1nc2c(-c3ccccc3)c(C)nn2c(C)c1CCC(=O)NCc1ccc(F)cc1	none (no result: Rango release inh, Rango-impB inh)
CCOC(=O)Cn1cnc2c(cnn2-c2ccc(OC)cc2)c1=O	Nrf2 inh inconclusive
CCOC(=O)c1ccc(NC(=O)CC2C(=O)N(c3ccccc3)C(=O)N2Cc2ccc(C)cc2)cc1 (centres undefined)	Nrf2 inh inconclusive (no result: Rango release inh, Rango-impB inh)
COc1cccc(C(C)NC(=O)Nc2ccccc2Cl)c1 (centres undefined)	Nrf2 inh 10.3µM
O=S(=O)(c1ccc(Cl)cc1)c1cnc2ccccc2n1	Nrf2 ARE act inconclusive, Nrf2 inh inconclusive
O=C(c1ccc(Cl)c(Cl)c1)N1CCC(=O)N(C(COCc2cccc(C(F)(F)F)c2)Cc2ccccc2)CC1 (centres undefined)	Nrf2 inh 20.6µM, A549 viability inconclusive
CCC(=O)N1CCc2cc(S(=O)(=O)NC(C(=O)NCc3ccc(OC)cc3)C(C)C)ccc21 (centres undefined)	none (no result: Rango release inh, Rango-impB inh)
Clc1ccc(OCc2nnc(SCc3nc4ccccc4[nH]3)n2Cc2ccco2)cc1	Nrf2 inh 18µM, A549 viability inconclusive
Cc1cccc(OCc2n(CC(=O)OC3CC(C)CCC3C(C)C)c3ccccc3[n+]2C)c1 (centres undefined)	none
N#CC1=C(N)Oc2c(oc(CO)cc2=O)C1c1ccsc1 (centres undefined)	none
Cc1ccccc1NC(=O)N1CCCC(c2nc(-c3ccc(F)cc3)no2)C1 (centres undefined)	none
CCN(CC)CCNC(=O)c1ccc(-n2c(-c3ccccc3)cc3c2CCCC3)cc1	Nrf2 ARE act 11µM, Nrf2 inh inconclusive (no result: Rango release inh, Rango-impB inh)
CCOCC(=O)Nc1ccc2c(c1)OCCO2	none
Cc1ccc(NC(=O)c2ccc(OCc3c(C)noc3C)cc2)c(C)c1	Nrf2 inh 23µM
C[n+]1ccc(/C=C/c2ccc(Br)cc2)cc1	Nrf2 inh 7.3µM, A549 viability inconclusive
COCCCNC(=O)C1CCCN(c2ncnc3onc(C)c23)C1 (centres undefined)	Nrf2 inh inconclusive (no result: Rango release inh, Rango-impB inh)
O=C(Nc1cccc(F)c1)c1ccc(S(=O)(=O)NCC2CCCO2)cc1 (centres undefined)	Nrf2 inh 21µM
CCCCCNC(=O)C(=O)NCC(c1ccc2c(c1)OCO2)N1CCOCC1 (centres undefined)	none (no result: Nrf2 inh, Rango release inh, Rango-impB inh)
O=C(NC1CC(=O)N(c2cccc(F)c2)C1)c1cc2ccccc2o1 (centres undefined)	none (no result: Nrf2 inh, Rango release inh, Rango-impB inh)
COc1ccc(C2CC(c3cccs3)=NN2C(=O)CSc2nc3c(cnn3-c3ccccc3)c(=O)[nH]2)cc1 (centres undefined)	Nrf2 inh 16µM
COC(=O)c1ccc(OCC(=O)c2ccc(O)cc2O)cc1	Nrf2 inh 8.2µM
O=c1oc2c(F)cc(F)cc2cc1S(=O)(=O)c1ccc(F)cc1	Nrf2 ARE act 10µM, A549 viability inconclusive (no result: Rango release inh, Rango-impB inh)
CCc1nc2c(OCC3CCCCC3)cccn2c1N(C)C(=O)c1ccc(C)cc1	none (no result: Nrf2 inh, Rango release inh, A549 viability, Rango-impB inh)
O=c1oc2ccccc2nc1/C=C(O)/C=C\c1ccccc1	Nrf2 ARE act 15.8µM
Cc1ccc(NS(=O)(=O)c2cc3c(cc2-c2cn[nH]c2)NC(=O)CO3)cc1C	none (no result: Nrf2 ARE act, Rango release inh, Rango-impB inh)
COc1ccc(C2c3c(nc(Cc4ccccc4)[nH]c3=O)Oc3ccc4ccccc4c32)cc1OC (centres undefined)	Nrf2 inh inconclusive (no result: Nrf2 ARE act, Rango release inh, Rango-impB inh)
CCCNc1nc2c(c(=O)n(C)c(=O)n2C)n1CCc1ccccc1	Nrf2 inh 4.1µM
N#C/C(=C/c1ccc(N2CCOCC2)o1)c1ccc(Cl)cc1	Nrf2 ARE act 13µM, Nrf2 inh inconclusive, Rango release inh inconclusive, A549 viability inconclusive, Rango-impB inh inconclusive
O=C(COc1cccc(Cl)c1)NCC(c1cccs1)N1CCOCC1 (centres undefined)	Nrf2 inh inconclusive
CNC(=O)/C(C#N)=C/c1c(N(Cc2ccccc2)Cc2ccccc2)nc2ccccn2c1=O	Nrf2 inh inconclusive, Rango release inh inconclusive, A549 viability 23µM, Rango-impB inh inconclusive
Cc1cccc(NC(=O)CN2CCN(C(=O)CN3C(=O)NC4(CC(C)CC(C)(C)C4)C3=O)CC2)c1C (centres undefined)	Nrf2 inh 16µM
COc1ccc2nc(C)cc(SCC(=O)N/N=C/c3cccc4ccccc34)c2c1	Nrf2 inh 16µM, A549 viability 23µM
O=C(c1ccco1)N1CCN(c2nc(C3CC3)nc3sc4c(c23)CCCC4)CC1	Nrf2 inh 23µM, A549 viability inconclusive
CCOC(=O)COn1c(=O)c(-c2ccco2)[n+]([O-])c2ccccc21	Nrf2 ARE act inconclusive, Rango release inh 18µM, Rango-impB inh inconclusive
COc1ccc(OCC(=O)N(Cc2cccc(OC)c2)C2CCS(=O)(=O)C2)cc1 (centres undefined)	none (no result: Rango release inh, Rango-impB inh)

Compound activity as filed in PubChem BioAssay.
